The record followed here is PubChem BioAssay (Tox21).

Values without a mark were called inactive. Records with an inconclusive call do not appear. Active and inactive are the calls of the source. Unless noted, the call rests on the fitted dose curve; in most records, active means well fitted curve in the direction sought with a large enough effect in the repeat runs; inconclusive means weak or mixed curves; inactive means no such curve, though single readings can be large; an effect the other way counts as inactive or inconclusive.

Assay [1] in a line: qHTS assay to identify small molecule agonists of the TGF-beta/Smad signaling pathway - cell viability counter screen (AID 1346829). Further: top concentration of the series differs between compounds; nearly all actives have a fitted effect of over 45% in size. The method, boiled down: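 Compound-treated SBE-bla HEK 293T cells (5 hr, 37 C) were assessed for viability with CellTiter-Glo in parallel with the reporter read.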
(In qHTS, concentration-response curves come from the screen itself.)

Assay [2] can be described thus: qHTS assay to identify small molecule agonists of the TGF-beta/Smad signaling pathway (AID 1346859; active means well fitted activation curve with a large enough effect in the signal ratio in the repeat runs, not every such curve was filed as active; the % refers to the signal ratio; further: series mostly up to about 77 µM). The method, boiled down:
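After overnight seeding, SBE-bla HEK 293T cells are dosed with compounds in DMSO and kept 5 hr at 37 C, 5% CO2. LiveBLAzer-type FRET substrate is then applied for 2 hr at room temperature.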

A short description of assay [3]: Human pregnane X receptor (PXR) small molecule agonists, qHTS cell viability counter screen (AID 1346977). Further: nearly all actives have a fitted effect of over 50% in size. The method, boiled down:
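Viability counter screen: CellTiter-Fluor signal in PXR-Luc HepG2 cells, 24hr compound exposure, 37C, 5% CO2.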

Assay [4] in a line: Caspase-3/7 induction in HepG2 cells by small molecules, qHTS assay (AID 1346978). Further: nearly all actives have a fitted effect of over 15% in size. Summed up: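 Wild-type HepG2 cells, 2,000/well, settled 5 hr at 37 C and 5% CO2, then compound-treated for 17 hr; caspase-3/7 activity read by luminescent Caspase-Glo 3/7 after 30 min at room temperature.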
Assay [5] is described as follows: Caspase-3/7 induction in CHO-K1 cells by small molecules, qHTS cell viability counter screen (AID 1346979). Further: nearly all actives have a fitted effect of over 35% in size. Summed up: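 Viability readout by fluorescence (CellTiter-Fluor) on wild-type CHO-K1 cells exposed for 16hr at 37C and 5% CO2 to compounds delivered in DMSO; reagent incubated 1hr before reading.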
Assay [6] is described as follows: Caspase-3/7 induction in CHO-K1 cells by small molecules, qHTS assay (AID 1346980). Further: nearly all actives have a fitted effect of over 15% in size. Summed up:
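Wild-type CHO-K1 cells exposed to compounds for 17hr at 37 C, 5% CO2. Caspase-3/7 activity then measured by Caspase-Glo 3/7 luminescence after 30min at room temperature.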

Assay [7] is described as follows: Caspase-3/7 induction in HepG2 cells by small molecules, qHTS cell viability counter screen (AID 1346981). Further: series mostly up to about 92 µM; nearly all actives have a fitted effect of over 30% in size. Summed up:
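Cell viability is measured as a cytotoxicity counter screen alongside the Caspase-Glo 3/7 readout in identical wells. Wild-type HepG2 cells are treated with test compounds for 16 hr at 37 C before CellTiter-Fluor addition and a 1-hr incubation.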

In assay [8] the target is Nuclear receptor subfamily 1 group I member 2 (Homo sapiens) (UniProt O75469). The assay can be described thus: Human pregnane X receptor (PXR) small molecule agonists, qHTS assay (AID 1346982). Further: nearly all actives have a fitted effect of over 35% in size. Summed up: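 Cells: HepG2 stably carrying PXR-Luc. Medium held 5% charcoal-stripped FBS. Compounds in DMSO added after 5 hr plating, incubated 24 hr, then luminescence quantified with ONE-Glo.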
Sequence of Nuclear receptor subfamily 1 group I member 2 (Homo sapiens) (O75469 whole entry, looked up): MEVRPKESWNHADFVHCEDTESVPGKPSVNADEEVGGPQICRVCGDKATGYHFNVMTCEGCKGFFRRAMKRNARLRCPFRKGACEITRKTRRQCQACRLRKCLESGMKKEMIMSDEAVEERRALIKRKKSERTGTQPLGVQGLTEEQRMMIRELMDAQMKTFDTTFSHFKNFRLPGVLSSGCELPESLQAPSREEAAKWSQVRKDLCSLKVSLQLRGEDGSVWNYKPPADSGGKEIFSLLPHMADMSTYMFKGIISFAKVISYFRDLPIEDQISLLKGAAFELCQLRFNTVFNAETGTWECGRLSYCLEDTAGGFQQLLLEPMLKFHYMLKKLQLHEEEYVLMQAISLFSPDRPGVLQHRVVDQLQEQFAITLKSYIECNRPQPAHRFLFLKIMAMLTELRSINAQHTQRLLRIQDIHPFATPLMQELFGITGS

Assay [9] has as its target Cytochrome P450 2D6 (Homo sapiens) (UniProt P10635). The assay can be described thus: Cytochrome P450 Family 2 Subfamily D Member 6 (CYP2D6) small molecule antagonists: luciferase reporter qHTS assay (AID 1671196). Further: series mostly up to about 120 µM; nearly all actives have a fitted effect of over 50% in size. The method, boiled down:
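Enzyme and proluciferin substrate were first combined with test chemical for 10 min at room temperature. Adding NADPH regeneration solution started a 1 h reaction, stopped with luciferin detection reagent and read by luminescence 20 min later.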
A general note: Reporter assays use an easily measured gene product as a stand-in for the process of interest.

Assay [10] addresses Cytochrome P450 2C19 (Homo sapiens) (UniProt P33261). The assay is described as follows: Cytochrome P450 Family 2 Subfamily C Member 19 (CYP2C19) small molecule antagonists: luciferase reporter qHTS assay (AID 1671197). Further: nearly all actives have a fitted effect of over 65% in size. Further: potency means the concentration at half of the fitted maximal effect. Summed up:
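P450-Glo CYP2C19 screening system; proluciferin substrate; DMSO compound stocks; 10 min RT preincubation; NADPH regeneration, 1 h at 37C; luciferin detection reagent, 20 min RT; luminescence as RLU.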

Assay [11] has as its target Cytochrome P450 2C9 (Homo sapiens) (UniProt P11712). The assay is described as follows: Cytochrome P450 Family 2 Subfamily C Member 9 (CYP2C9) small molecule antagonists: luciferase reporter qHTS assay (AID 1671198). Further: nearly all actives have a fitted effect of over 50% in size. Further: potency means the concentration at half of the fitted maximal effect. Summed up:
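P450-Glo proluciferin substrate with CYP2C9 enzyme; 10 min RT preincubation, then NADPH regeneration 1 h at 37C; luciferin detection reagent 20 min RT, luminescence in relative luminescence units.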

The target of assay [12] is Cytochrome P450 1A2 (Homo sapiens) (UniProt P05177). The assay can be described thus: Cytochrome P450 Family 1 Subfamily A Member 2 (CYP1A2) small molecule antagonists: luciferase reporter qHTS assay (AID 1671199). Further: nearly all actives have a fitted effect of over 50% in size. Further: potency means the concentration at half of the fitted maximal effect. The method, boiled down:
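Compounds were incubated with CYP1A2 and a luminogenic proluciferin substrate for 10 min at room temperature before the reaction was started with NADPH regeneration solution. After 1 h, detection reagent was added and light output, proportional to CYP activity, was recorded.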

The target in assay [13] is Voltage-gated inwardly rectifying potassium channel KCNH2 (Homo sapiens) (UniProt Q12809). The assay is described as follows: Human Ether-a-go-go-Related Gene (hERG) channel small molecule antagonists: fluorescence cell-based qHTS assay (AID 1671200). The method, boiled down: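 Thallium served as the potassium surrogate; its influx into dye-loaded U2OS cells carrying the channel was measured by fluorescence over 2 min.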
Sequence of Voltage-gated inwardly rectifying potassium channel KCNH2 (Homo sapiens) (Q12809 whole entry, looked up): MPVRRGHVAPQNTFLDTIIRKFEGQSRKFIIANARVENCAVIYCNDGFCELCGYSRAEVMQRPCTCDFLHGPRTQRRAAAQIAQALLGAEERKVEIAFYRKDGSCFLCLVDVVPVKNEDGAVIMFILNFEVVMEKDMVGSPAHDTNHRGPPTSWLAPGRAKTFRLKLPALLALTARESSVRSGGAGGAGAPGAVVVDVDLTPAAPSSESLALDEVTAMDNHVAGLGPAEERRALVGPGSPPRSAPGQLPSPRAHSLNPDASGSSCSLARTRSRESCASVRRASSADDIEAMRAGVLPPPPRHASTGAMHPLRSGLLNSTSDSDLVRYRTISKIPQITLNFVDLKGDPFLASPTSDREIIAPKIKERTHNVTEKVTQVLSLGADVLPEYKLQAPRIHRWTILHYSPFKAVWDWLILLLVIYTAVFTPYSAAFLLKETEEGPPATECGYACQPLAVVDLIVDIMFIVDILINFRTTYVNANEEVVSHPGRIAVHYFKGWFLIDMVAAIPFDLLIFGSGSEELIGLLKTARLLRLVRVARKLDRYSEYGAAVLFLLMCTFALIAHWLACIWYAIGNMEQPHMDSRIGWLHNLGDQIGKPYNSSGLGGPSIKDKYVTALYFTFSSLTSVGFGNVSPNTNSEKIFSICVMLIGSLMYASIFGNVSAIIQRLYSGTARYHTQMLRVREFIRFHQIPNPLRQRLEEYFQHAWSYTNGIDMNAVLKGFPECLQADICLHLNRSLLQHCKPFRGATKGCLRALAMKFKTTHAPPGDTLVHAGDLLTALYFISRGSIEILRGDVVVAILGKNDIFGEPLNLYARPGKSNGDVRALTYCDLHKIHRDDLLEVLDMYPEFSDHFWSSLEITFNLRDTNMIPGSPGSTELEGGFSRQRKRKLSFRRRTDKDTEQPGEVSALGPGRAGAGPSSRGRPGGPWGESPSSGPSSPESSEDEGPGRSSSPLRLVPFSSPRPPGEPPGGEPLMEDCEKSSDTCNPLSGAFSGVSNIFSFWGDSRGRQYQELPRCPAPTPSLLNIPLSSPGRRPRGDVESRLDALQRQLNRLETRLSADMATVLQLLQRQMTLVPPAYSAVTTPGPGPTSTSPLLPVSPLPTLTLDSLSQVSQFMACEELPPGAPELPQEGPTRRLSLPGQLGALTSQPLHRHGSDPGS

Assay [14] deals with Cytochrome P450 3A4 (Homo sapiens) (UniProt P08684). The assay can be described thus: Cytochrome P450 Family 3 Subfamily A Member 4 (CYP3A4) small molecule antagonists: luciferase reporter qHTS assay (AID 1671201). The method, boiled down:
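Relative luminescence units after 20 min with luciferin detection reagent served as read-out. Beforehand, CYP3A4 turned over a proluciferin substrate for 1 h at room temperature with NADPH regeneration, following 10 min compound preincubation.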

For assay [15], the target named is Thyrotropin-releasing hormone receptor (Homo sapiens) (UniProt P34981). The assay can be described thus: qHTS assay to identify small molecule antagonists of the thyrotropin-releasing hormone receptor (TRHR) signaling pathway (AID 1346877; active means well fitted inhibition curve with a large enough effect in the repeat runs, not every such curve was filed as active; further: series mostly up to about 51 µM). Summed up: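 Antagonism is measured as suppression of the calcium response to 1 nM TRH in TRHR-HEK293 cells that have been dye-loaded for 2 h at 37 °C after overnight plating. Each compound is tested at 15 concentrations in triplicate.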
Sequence of Thyrotropin-releasing hormone receptor (Homo sapiens) (P34981 whole entry, looked up): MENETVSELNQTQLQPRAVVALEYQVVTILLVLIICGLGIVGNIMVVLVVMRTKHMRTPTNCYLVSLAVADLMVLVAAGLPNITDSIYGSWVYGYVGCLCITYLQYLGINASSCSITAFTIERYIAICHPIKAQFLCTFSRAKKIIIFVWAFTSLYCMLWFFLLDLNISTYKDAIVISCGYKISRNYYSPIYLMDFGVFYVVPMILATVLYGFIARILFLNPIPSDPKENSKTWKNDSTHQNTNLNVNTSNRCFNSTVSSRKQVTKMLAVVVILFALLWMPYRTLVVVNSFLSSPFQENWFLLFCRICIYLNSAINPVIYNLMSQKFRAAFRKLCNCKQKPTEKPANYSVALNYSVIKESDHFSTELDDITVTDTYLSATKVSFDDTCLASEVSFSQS

Assay [16] shares this target. The assay is described as follows: qHTS assay to identify small molecule agonists of the thyrotropin-releasing hormone receptor (TRHR) signaling pathway (AID 1346891; calls by dose curve;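 further: HEK293 cells expressing TRHR with calcium dye readout; series mostly up to about 58 µM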). Summed up: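 Compounds were tested as agonists at 15 concentrations, in triplicate, on TRHR-Hek293 cells; calcium-sensitive dye fluorescence was recorded for 3 min following addition.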
Assay [17] has as its target Nuclear receptor subfamily 1 group I member 2 (Rattus norvegicus) (UniProt Q9R1A7). The assay is described as follows: Rat pregnane X receptor (rPXR) activation by small molecules, qHTS assay (AID 1346983). Further: nearly all actives have a fitted effect of over 20% in size. Particulars: rPXR luciferase reporter cells, One-Glo luminescence, 24 h; max activation: stronger effect = higher value. The method, boiled down:
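Cell-based rPXR activation assay: rPXR cells, 2,000 per well, rested 5hr at 37 C, then exposed to compounds in DMSO for 24 hr at 37 C. Luciferase activity read by One-Glo luminescence after 30 min at room temperature.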

In assay [18] the target is Nuclear receptor subfamily 1 group I member 2 (Homo sapiens) (UniProt O75469). The assay can be described thus: CYP3A4 induction through human pregnane X receptor (PXR) by small molecules, qHTS assay (AID 1346984). Further: nearly all actives have a fitted effect of over 40% in size. Summed up: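 Quantitative HTS in DPX-2 cells, i.e. HepG2 transfected with PXR response element and CYP3A4-promoter luciferase. Compounds in DMSO incubated 24hr at 37C; then P450-Glo CYP3A4 substrate, 3uM final, 3hr; One-Glo luminescence.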

Assay [19] shares this target. The assay can be described thus: Human pregnane X receptor (PXR) activation by small molecules, qHTS assay (AID 1346985). Further: nearly all actives have a fitted effect of over 40% in size. Summed up: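 DPX-2 cells (HepG2 co-transfected with a PXR response element and a CYP3A4-promoter luciferase construct) were seeded at 2,000 per well, rested 5 hr at 37C, then exposed to DMSO-dissolved compounds for 24 hr. Activation was read as luciferase luminescence.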
On the % scale 0 is the no-effect control and ±100 the full control effect.

Sequence of Cytochrome P450 2D6 (Homo sapiens) (P10635 whole entry, looked up): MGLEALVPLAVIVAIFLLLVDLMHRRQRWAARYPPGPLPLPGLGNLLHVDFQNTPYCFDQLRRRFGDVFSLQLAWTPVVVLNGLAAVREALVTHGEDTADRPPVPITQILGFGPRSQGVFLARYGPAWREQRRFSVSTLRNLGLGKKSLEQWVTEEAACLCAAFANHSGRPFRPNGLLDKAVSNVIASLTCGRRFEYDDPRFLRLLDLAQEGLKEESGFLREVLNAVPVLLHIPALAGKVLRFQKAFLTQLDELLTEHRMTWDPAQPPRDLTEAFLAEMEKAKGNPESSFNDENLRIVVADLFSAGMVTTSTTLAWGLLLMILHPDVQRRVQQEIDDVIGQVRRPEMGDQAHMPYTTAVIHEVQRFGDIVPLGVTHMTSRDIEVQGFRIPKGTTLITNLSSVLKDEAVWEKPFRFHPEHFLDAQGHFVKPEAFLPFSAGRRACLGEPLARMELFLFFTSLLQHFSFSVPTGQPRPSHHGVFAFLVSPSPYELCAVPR
Sequence of Cytochrome P450 2C9 (Homo sapiens) (P11712 whole entry, looked up): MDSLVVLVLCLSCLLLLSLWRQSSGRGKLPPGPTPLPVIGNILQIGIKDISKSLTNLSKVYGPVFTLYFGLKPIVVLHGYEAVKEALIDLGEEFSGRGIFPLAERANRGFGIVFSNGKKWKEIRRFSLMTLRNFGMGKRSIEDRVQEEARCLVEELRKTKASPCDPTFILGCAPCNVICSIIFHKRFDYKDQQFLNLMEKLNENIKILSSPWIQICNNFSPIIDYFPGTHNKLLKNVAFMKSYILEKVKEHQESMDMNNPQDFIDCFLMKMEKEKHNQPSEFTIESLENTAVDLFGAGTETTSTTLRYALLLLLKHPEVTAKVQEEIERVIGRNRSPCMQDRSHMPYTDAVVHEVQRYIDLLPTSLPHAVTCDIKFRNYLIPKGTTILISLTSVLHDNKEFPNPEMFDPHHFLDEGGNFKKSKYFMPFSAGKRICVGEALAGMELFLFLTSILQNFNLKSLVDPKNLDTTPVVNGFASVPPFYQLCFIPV
Sequence of Nuclear receptor subfamily 1 group I member 2 (Rattus norvegicus) (Q9R1A7 whole entry, looked up): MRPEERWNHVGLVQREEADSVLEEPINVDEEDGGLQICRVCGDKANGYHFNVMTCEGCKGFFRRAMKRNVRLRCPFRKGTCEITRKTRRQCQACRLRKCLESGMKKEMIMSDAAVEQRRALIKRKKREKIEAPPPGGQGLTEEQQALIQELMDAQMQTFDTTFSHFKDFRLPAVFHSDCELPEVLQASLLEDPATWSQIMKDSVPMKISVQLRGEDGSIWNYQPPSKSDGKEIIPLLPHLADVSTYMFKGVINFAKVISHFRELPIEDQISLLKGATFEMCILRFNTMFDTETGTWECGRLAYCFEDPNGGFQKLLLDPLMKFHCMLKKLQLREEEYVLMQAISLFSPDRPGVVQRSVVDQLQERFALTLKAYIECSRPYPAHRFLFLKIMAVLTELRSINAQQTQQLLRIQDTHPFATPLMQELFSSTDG
Sequence of Cytochrome P450 3A4 (Homo sapiens) (P08684 whole entry, looked up): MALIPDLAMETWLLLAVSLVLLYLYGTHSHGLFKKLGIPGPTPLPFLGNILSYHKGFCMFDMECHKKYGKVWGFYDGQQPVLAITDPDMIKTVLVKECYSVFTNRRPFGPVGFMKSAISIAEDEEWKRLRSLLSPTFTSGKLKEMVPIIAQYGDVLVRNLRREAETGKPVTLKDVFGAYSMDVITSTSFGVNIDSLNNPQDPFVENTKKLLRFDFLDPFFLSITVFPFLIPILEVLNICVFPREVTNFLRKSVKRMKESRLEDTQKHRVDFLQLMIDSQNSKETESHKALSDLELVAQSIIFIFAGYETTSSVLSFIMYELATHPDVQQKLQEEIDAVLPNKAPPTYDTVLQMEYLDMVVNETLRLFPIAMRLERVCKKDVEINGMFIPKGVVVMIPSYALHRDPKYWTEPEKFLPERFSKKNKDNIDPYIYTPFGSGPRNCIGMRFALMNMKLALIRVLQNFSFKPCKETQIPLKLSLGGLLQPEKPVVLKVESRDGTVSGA
Sequence of Cytochrome P450 2C19 (Homo sapiens) (P33261 whole entry, looked up): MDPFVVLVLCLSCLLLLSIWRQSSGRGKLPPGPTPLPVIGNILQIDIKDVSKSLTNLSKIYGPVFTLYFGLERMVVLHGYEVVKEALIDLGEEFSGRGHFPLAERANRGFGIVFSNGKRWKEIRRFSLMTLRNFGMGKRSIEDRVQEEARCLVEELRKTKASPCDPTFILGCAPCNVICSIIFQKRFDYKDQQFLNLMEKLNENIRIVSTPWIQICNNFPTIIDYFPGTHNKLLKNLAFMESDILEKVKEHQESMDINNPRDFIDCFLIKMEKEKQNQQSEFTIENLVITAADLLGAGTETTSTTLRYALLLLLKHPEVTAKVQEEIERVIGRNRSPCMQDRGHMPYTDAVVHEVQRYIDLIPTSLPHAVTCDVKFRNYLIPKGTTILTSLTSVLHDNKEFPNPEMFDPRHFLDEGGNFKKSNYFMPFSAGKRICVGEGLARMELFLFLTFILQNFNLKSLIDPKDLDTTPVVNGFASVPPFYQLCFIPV
Sequence of Cytochrome P450 1A2 (Homo sapiens) (P05177 whole entry, looked up): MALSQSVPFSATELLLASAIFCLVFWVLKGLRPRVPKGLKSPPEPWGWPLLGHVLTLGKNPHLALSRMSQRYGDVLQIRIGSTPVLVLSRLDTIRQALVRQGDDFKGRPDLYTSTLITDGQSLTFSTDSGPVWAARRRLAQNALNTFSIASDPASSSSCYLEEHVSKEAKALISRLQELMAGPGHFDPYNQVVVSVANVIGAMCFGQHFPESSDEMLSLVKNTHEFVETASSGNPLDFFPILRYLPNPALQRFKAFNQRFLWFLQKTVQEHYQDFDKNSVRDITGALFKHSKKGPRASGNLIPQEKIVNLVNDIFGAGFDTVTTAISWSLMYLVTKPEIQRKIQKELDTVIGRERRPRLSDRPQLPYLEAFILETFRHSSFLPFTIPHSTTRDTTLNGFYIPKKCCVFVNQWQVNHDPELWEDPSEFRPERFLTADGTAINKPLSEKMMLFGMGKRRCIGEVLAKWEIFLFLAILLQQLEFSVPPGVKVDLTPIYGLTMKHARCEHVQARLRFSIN

For `CCCCCCCCCCC`, the result in [1], in assay [2], in assay [4] and in assay [6] was inactive. Besides, the Potency entry in [3], in assay [5], in assay [7], in assay [8], in assay [9] and in [10] was “inactive” each time. For the same compound, the Potency entry in assay [12], in assay [13] and in [14] was “inactive” in each case. In assay [11], the Potency is 79.6 µM (active).

With `Cc1ccc2c(c1)c1c3n2CCNC3CCC1` (stereo not drawn), the result in assay [1], in [2], in assay [15], in [16] and in assay [4] was inactive. Also, the Potency result in assay [5] and in assay [13] was “inactive” in each case. Besides, the max activation in [17] is -0.806%.

As to `O=C(/C=C/c1ccccc1)NCCO`, the compound was classed as inactive in assay [1], in assay [2], in assay [15], in assay [4], in assay [6] and in assay [18]. The Potency entry in assay [3], in assay [7], in [19], in assay [13] and in [14] was “inactive” each time. Besides, in [17], the max activation was -0.885%. The Potency in assay [10] is 15.5 µM (active); in assay [11], 13.8 µM (active); in assay [12], 11.5 µM (active).

As to `CC(C)(CO)[C@@H](O)C(=O)NCCCO`, the compound was classed as inactive in assay [1], in [2], in assay [4], in assay [6] and in [18]. Further, the Potency entry in assay [3], in assay [5], in [7], in [8], in [19] and in assay [9] was “inactive” each time. For the same compound, the Potency entry in assay [10], in [11], in assay [12] and in [13] was “inactive” throughout. The max activation in assay [17] was -0.489%.

As for `CCC(C)(CCC(C)C)C(=O)[O-].CCC(C)(CCC(C)C)C(=O)[O-].[Zn+2]` (stereo not drawn), the compound was classed as inactive in assay [1], in [2], in [4] and in assay [6]. Further, the Potency result in assay [3], in [5], in [7], in assay [9], in [13] and in assay [14] was “inactive” each time. For the same compound, the Potency in assay [10] and in assay [11] was 17.8 µM (active) each time.

Regarding `OC[C@@H](O)[C@H](O)[C@@H](O)[C@@H](O)CO`, the compound was called inactive in assay [1], in assay [2], in assay [4] and in assay [6]. In addition, the Potency result in assay [3], in assay [5], in [7], in [8], in [9] and in assay [11] was “inactive” in each case. Further, the Potency entry in [13] and in assay [14] was “inactive” each time. Also, the Potency in [10] is 44.8 µM (active).

Turning to `CC(C)CCO`, the compound was classed as inactive in assay [1], in assay [2] and in assay [4]. In addition, the Potency entry in assay [3], in assay [5], in [7], in [8], in assay [9] and in [11] was “inactive” throughout. The Potency entry in assay [12], in [13] and in assay [14] was “inactive” in each case.

Take `Cc1ccc(C(=O)C(=O)O)cc1C`: the compound was called inactive in assay [1], in assay [2] and in assay [4]. For the same compound, the Potency entry in [3], in [5], in assay [7], in assay [8], in assay [9] and in [10] was “inactive” in each case. The Potency entry in assay [11] and in assay [13] was “inactive” in each case. In [12], the Potency was 30.9 µM (active).

As for `CCC(=O)OCCC(C)CCC=C(C)C` (stereo not drawn), the compound was called inactive in [1], in assay [2] and in assay [4]. Also, the Potency entry in assay [3], in assay [5], in assay [7], in assay [8] and in [13] was “inactive” throughout. Besides, the results for the Potency in assay [10], in assay [11] and in [12] were 20 µM (active), 25.2 µM (active) and 39.9 µM (active), respectively.
